Common to all, as to details: mRNA level, 48 h; actives raise or lower the signal
Read-out in assay [1]: Glutathione S-Transferase (GSTA2), GSTA2 (gene 2939)
Put plainly: LTEA_HepaRG_GSTA2: Life Technologies and Expression Analysis (LTEA) Assay for Glutathione S-Transferase (GSTA2) using HepaRG (AID 2283497). Summed up: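 Differentiated human HepaRG cells were exposed in duplicate for 48 h in serum-free induction medium, 8 points from 100 uM top in half-log steps, 0.5% DMSO. GSTA2 mRNA was measured by TaqMan qRT-PCR, normalized to ACTB, GAPDH and POLR2A; bidirectional fit versus DMSO.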

Read-out in assay [2]: Glutamate-cysteine ligase catalytic (GCLC), GCLC (gene 2729)
The assay can be described thus: LTEA_HepaRG_GCLC: Life Technologies and Expression Analysis (LTEA) Assay for Glutamate-cysteine ligase catalytic (GCLC) using HepaRG (AID 2283498). The method, boiled down:
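Differentiated HepaRG cells exposed 48 h in serum-free induction medium, eight-point half-log series topping at 100 uM in 0.5% DMSO, duplicates. GCLC mRNA by qRT-PCR normalized to ACTB, GAPDH and POLR2A, fitted bidirectionally versus DMSO.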

Read-out in assay [3]: growth arrest and DNA damage 45 (GADD45G), GADD45G (gene 10912)
The assay can be described thus: LTEA_HepaRG_GADD45G: Life Technologies and Expression Analysis (LTEA) Assay for growth arrest and DNA damage 45 (GADD45G) using HepaRG (AID 2283499). Summed up: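 Differentiated human HepaRG cells, 48 h post-plating, exposed 48 h in serum-free induction medium to 8 half-log concentrations (top 100 uM, 0.5% DMSO) in duplicate. GADD45G mRNA measured by Fluidigm TaqMan qRT-PCR, normalized to ACTB, GAPDH, POLR2A; bidirectional fit versus DMSO.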

Read-out in assay [4]: Glutamate-cysteine ligase regulatory (GCLM), GCLM (gene 2730)
Put plainly: LTEA_HepaRG_GCLM: Life Technologies and Expression Analysis (LTEA) Assay for Glutamate-cysteine ligase regulatory (GCLM) using HepaRG (AID 2283500). The method, boiled down: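 Differentiated HepaRG cells exposed 48 h in serum-free induction medium to eight half-log concentrations up to 100 uM (0.5% DMSO). GCLM mRNA by TaqMan qRT-PCR, normalized to ACTB, GAPDH and POLR2A; bidirectional fit versus DMSO.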

Read-out in assay [5]: Glutathione S-transferase M3 (GSTM3), GSTM3 (gene 2947)
Put plainly: LTEA_HepaRG_GSTM3: Life Technologies and Expression Analysis (LTEA) Assay for Glutathione S-transferase M3 (GSTM3) using HepaRG (AID 2283501). Summed up: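 Differentiated human HepaRG cells were exposed in duplicate for 48 h in serum-free induction medium, 8 points from 100 uM top in half-log steps, 0.5% DMSO. GSTM3 mRNA was measured by TaqMan qRT-PCR, normalized to ACTB, GAPDH and POLR2A; bidirectional fit versus DMSO.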

Read-out in assay [6]: Heat shock 70 kDa protein 1 (HSPA1A), gene 3303
Put plainly: LTEA_HepaRG_HSPA1A: Life Technologies and Expression Analysis (LTEA) Assay for Heat shock 70 kDa protein 1 (HSPA1A) using HepaRG (AID 2283502). The method, boiled down: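 Human HepaRG cells in serum-free induction medium were exposed in duplicate for 48 h to 8 half-log concentrations, highest 100 uM, in 0.5% DMSO. HSPA1A mRNA read by TaqMan qRT-PCR, normalized to ACTB, GAPDH, POLR2A, fitted bidirectionally against DMSO.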

Read-out in assay [7]: 3-Hydroxy-3-Methylglutaryl-CoA Synthase 2 (HMGCS2), HMGCS2 (gene 3158)
The assay can be described thus: LTEA_HepaRG_HMGCS2: Life Technologies and Expression Analysis (LTEA) Assay for 3-Hydroxy-3-Methylglutaryl-CoA Synthase 2 (HMGCS2) using HepaRG (AID 2283504). Summed up: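 Human HepaRG cells in serum-free induction medium were exposed in duplicate for 48 h to 8-point half-log series from 100 uM top in 0.5% DMSO. HMGCS2 mRNA measured by TaqMan qRT-PCR, normalised to ACTB, GAPDH, POLR2A; bidirectional fit versus DMSO.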

Read-out in assay [8]: HGF (gene 3082)
The assay can be described thus: LTEA_HepaRG_HGF: Life Technologies and Expression Analysis (LTEA) Assay for Hepatocyte Growth Facto (HGF) using HepaRG (AID 2283505). The method, boiled down: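 Differentiated HepaRG cells in serum-free induction medium exposed 48 h in duplicate, 8 half-log concentrations from 100 uM in 0.5% DMSO. HGF mRNA by qRT-PCR, normalised to ACTB, GAPDH, POLR2A; bidirectional fitting.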

Read-out in assay [9]: Insulin Like Growth Factor 1 (IGF1), IGF1 (gene 3479)
Put plainly: LTEA_HepaRG_IGF1: Life Technologies and Expression Analysis (LTEA) Assay for Insulin Like Growth Factor 1 (IGF1) using HepaRG (AID 2283506). The method, boiled down: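 Differentiated HepaRG cells in serum-free induction medium, exposed 48 h in duplicate to 8 half-log concentrations up to 100 uM in 0.5% DMSO. IGF1 mRNA by Fluidigm qRT-PCR, normalised to ACTB, GAPDH and POLR2A.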

Read-out in assay [10]: Insulin-like growth factor-binding protein 1 (IGFBP1), IGFBP1 (gene 3484)
Put plainly: LTEA_HepaRG_IGFBP1: Life Technologies and Expression Analysis (LTEA) Assay for Insulin-like growth factor-binding protein 1 (IGFBP1) using HepaRG (AID 2283508). Summed up:
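HepaRG cells, plated 48 h then switched to serum-free induction medium, exposed in duplicate for 48 h to 8-point half-log series from 100 uM in 0.5% DMSO. mRNA measured by qRT-PCR, normalized to ACTB/GAPDH/POLR2A; bidirectional fit versus DMSO.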

Read-out in assay [11]: Interleukin 6 (IL6), IL6 (gene 3569)
Put plainly: LTEA_HepaRG_IL6: Life Technologies and Expression Analysis (LTEA) Assay for Interleukin 6 (IL6) using HepaRG (AID 2283509). The method, boiled down:
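HepaRG cells exposed in duplicate for 48 h to eight half-log concentrations, top 100 uM, in 0.5% DMSO serum-free induction medium. mRNA measured by qRT-PCR, normalized to ACTB, GAPDH and POLR2A. Bidirectional fit versus DMSO.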

Read-out in assay [12]: Interleukin 6 Receptor (IL6R), IL6R (gene 3570)
Put plainly: LTEA_HepaRG_IL6R: Life Technologies and Expression Analysis (LTEA) Assay for Interleukin 6 Receptor (IL6R) using HepaRG (AID 2283510).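 For AC50: TaqMan qRT-PCR signal normalized to ACTB GAPDH and POLR2A housekeeping genes.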 Summed up: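 Differentiated HepaRG cells, plated 48 h, then exposed in duplicate for 48 h in serum-free induction medium to 8 half-log concentrations (top 100 uM, 0.5% DMSO). IL6R mRNA measured by TaqMan qRT-PCR, normalized to ACTB/GAPDH/POLR2A; bidirectional fit vs DMSO.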

Read-out in assay [13]: Potassium channel subfamily K member 1 (KCNK1), KCNK1 (gene 3775)
Put plainly: LTEA_HepaRG_KCNK1: Life Technologies and Expression Analysis (LTEA) Assay for Potassium channel subfamily K member 1 (KCNK1) using HepaRG (AID 2283511). The method, boiled down:
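Differentiated HepaRG cells, 48 h exposure in serum-free induction medium with 0.5% DMSO; 8 concentrations, half-log from 100 uM, duplicate. KCNK1 mRNA by qRT-PCR, normalized to ACTB, GAPDH, POLR2A; bidirectional fit vs DMSO.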

Read-out in assay [14]: Keratin 19 (KRT19), KRT19 (gene 3880)
The assay can be described thus: LTEA_HepaRG_KRT19: Life Technologies and Expression Analysis (LTEA) Assay for Keratin 19 (KRT19) using HepaRG (AID 2283512). The method, boiled down:
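Differentiated HepaRG cells in serum-free induction medium, exposed 48 h in duplicate to 8 half-log concentrations up to 100 uM in 0.5% DMSO. KRT19 mRNA by qRT-PCR, normalized to ACTB, GAPDH, POLR2A; bidirectional fit vs DMSO.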

Read-out in assay [15]: JUN Transcription Factor, JUN (gene 3725)
Put plainly: LTEA_HepaRG_JUN: Life Technologies and Expression Analysis (LTEA) Assay for JUN Transcription Factor using HepaRG (AID 2283513). The method, boiled down:
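HepaRG cells, 48 h post-plating, exposed 48 h in serum-free induction medium to 8-point half-log series (top 100 uM, 0.5% DMSO), duplicate; mRNA by qRT-PCR (TaqMan, Fluidigm), normalized to ACTB/GAPDH/POLR2A; bidirectional fit vs DMSO.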

Read-out in assay [16]: Lipase C (LIPC), LIPC (gene 3990)
The assay can be described thus: LTEA_HepaRG_LIPC: Life Technologies and Expression Analysis (LTEA) Assay for Lipase C (LIPC) using HepaRG (AID 2283514). Summed up:
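HepaRG cells, 48 h after plating, treated in duplicate for 48 h in serum-free induction medium over 8 half-log concentrations from 100 uM, 0.5% DMSO. LIPC mRNA by TaqMan qRT-PCR normalized to ACTB/GAPDH/POLR2A; bidirectional fit versus DMSO.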

Read-out in assay [17]: Lipoprotein lipase (LPL), LPL (gene 4023)
Put plainly: LTEA_HepaRG_LPL: Life Technologies and Expression Analysis (LTEA) Assay for Lipoprotein lipase (LPL) using HepaRG (AID 2283515). Summed up:
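Differentiated HepaRG cells, plated 48 h, then exposed 48 h in serum-free induction medium to 8 concentrations (top 100 uM, half-log steps) in 0.5% DMSO, duplicate. LPL mRNA measured by qRT-PCR, normalized to ACTB, GAPDH and POLR2A.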

Read-out in assay [18]: Hypoxia-inducible factor 1-alpha (Homo sapiens) (UniProt Q16665)
Put plainly: LTEA_HepaRG_HIF1A: Life Technologies and Expression Analysis (LTEA) Assay for Hypoxia-inducible factor 1 (HIF1A) Trancription factor using HepaRG (AID 2283503). The method, boiled down: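 Differentiated HepaRG cells in serum-free induction medium exposed 48 h, in duplicate, to 8-point half-log series from 100 uM in 0.5% DMSO. HIF1A mRNA measured by TaqMan qRT-PCR, normalized to ACTB/GAPDH/POLR2A, fitted bidirectionally versus DMSO.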

Read-out in assay [19]: Intercellular Adhesion Molecule 1 (ICAM1), ICAM1 (gene 3383)
The assay can be described thus: LTEA_HepaRG_ICAM1: Life Technologies and Expression Analysis (LTEA) Assay for Intercellular Adhesion Molecule 1 (ICAM1) using HepaRG (AID 2283507). Summed up: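 Differentiated human HepaRG cells in serum-free induction medium exposed 48 h in duplicate to 8 half-log concentrations (top 100 uM, 0.5% DMSO). ICAM1 mRNA quantified by TaqMan qRT-PCR, normalized to ACTB, GAPDH and POLR2A; bidirectional fitting versus DMSO.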

Read-out in assay [20]: MicroRNA 122 (MIR122), gene 406906
The assay can be described thus: LTEA_HepaRG_MIR122: Life Technologies and Expression Analysis (LTEA) Assay for MicroRNA 122 (MIR122) using HepaRG (AID 2283516). Note: the transcript read is the microRNA miR-122. The method, boiled down: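 Differentiated human HepaRG cells in serum-free induction medium exposed 48 h to 8 half-log concentrations from 100 uM in 0.5% DMSO, duplicate. MIR122 quantified by Fluidigm TaqMan qRT-PCR, normalised to ACTB, GAPDH, POLR2A; fold change fitted bidirectionally versus DMSO.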

Calls of active or inactive are those of the source. Rule for the calls: active = hit-call score of the fitted dose curve at least 0.9, where 1 is the maximum; inactive = score below 0.9.

Chain of Hypoxia-inducible factor 1-alpha (Homo sapiens) (Q16665 whole entry, looked up): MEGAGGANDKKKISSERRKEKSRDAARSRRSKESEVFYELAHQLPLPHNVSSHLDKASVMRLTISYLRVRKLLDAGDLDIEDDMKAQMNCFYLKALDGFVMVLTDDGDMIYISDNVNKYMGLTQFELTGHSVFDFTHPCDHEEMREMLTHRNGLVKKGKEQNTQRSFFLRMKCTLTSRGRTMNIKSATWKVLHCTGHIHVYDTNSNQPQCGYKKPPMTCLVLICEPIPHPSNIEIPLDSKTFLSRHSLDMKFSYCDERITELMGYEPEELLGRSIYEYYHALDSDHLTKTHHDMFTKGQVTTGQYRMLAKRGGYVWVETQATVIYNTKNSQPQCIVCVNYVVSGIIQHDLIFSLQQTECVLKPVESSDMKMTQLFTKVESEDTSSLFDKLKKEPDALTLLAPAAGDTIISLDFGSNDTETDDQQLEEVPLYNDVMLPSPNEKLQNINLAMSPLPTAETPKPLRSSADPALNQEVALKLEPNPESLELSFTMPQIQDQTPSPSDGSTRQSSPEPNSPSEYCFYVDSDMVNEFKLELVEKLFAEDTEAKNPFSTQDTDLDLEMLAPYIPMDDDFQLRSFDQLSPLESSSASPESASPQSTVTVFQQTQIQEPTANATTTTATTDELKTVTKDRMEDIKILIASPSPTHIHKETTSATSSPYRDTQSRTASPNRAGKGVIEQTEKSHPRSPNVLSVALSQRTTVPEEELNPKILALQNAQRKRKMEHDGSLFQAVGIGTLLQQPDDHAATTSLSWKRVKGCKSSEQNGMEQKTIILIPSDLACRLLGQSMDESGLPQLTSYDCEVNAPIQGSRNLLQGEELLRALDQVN

Regarding `CC(=O)Oc1ccccc1C(=O)O`, the outcome in assay [1], in assay [2], in assay [3], in assay [4], in assay [5] and in [6] was inactive. Moreover, the result in [7], in assay [8], in assay [9], in assay [10], in assay [11] and in [12] was inactive. The compound was classed as inactive in assay [13], in assay [14], in assay [15], in assay [16] and in [17].

For the compound `Cc1cc(=O)[nH]c(=S)[nH]1`, the call in assay [1], in assay [2], in assay [4], in assay [5], in [6] and in assay [18] was inactive. Further, the compound was called inactive in [7], in assay [8], in [9], in assay [19], in assay [10] and in assay [11]. Besides, the compound was called inactive in [12], in [13], in [14], in [15], in [16] and in [17].

Regarding `Cc1oc(-c2ccccc2)nc1CCOc1cccc2c1ccn2CCC(=O)O`, the AC50 was 81.5 µM (active) in assay [1]; 50 µM (active) in assay [2]; 75.8 µM (active) in assay [4]; 9.92 µM (active) in assay [5]; 83.2 µM (active) in assay [7]; 69.9 µM (active) in assay [9]. For the same compound, the half-maximal activity concentration (AC50) in [19] was 85.6 µM (active); in assay [10] it was 93.1 µM (active); in [11], 82 µM (active); in assay [12], 77.6 µM (active); in assay [14] it was 88.5 µM (active); in assay [16], 79.2 µM (active). Further, the concentration at half-maximal activity (AC50) in [17] was 0.0309 µM (active). The result in [6], in [18], in [8], in assay [13] and in assay [15] was inactive.

Turning to `Clc1cc(Cl)c(Cl)cc1Cl`, the compound was called inactive in assay [1], in assay [2], in assay [3], in assay [4], in assay [5] and in assay [6]. Moreover, the compound was classed as inactive in assay [18], in [7], in assay [8], in assay [9], in assay [10] and in assay [11]. Moreover, the compound was classed as inactive in assay [12], in assay [13], in assay [14], in assay [15], in assay [16] and in assay [17]. Further, the outcome in assay [20] was inactive.

By AC50 is commonly meant the concentration giving half of the maximal activity seen.

The record behind these values is PubChem BioAssay (EPA / NIEHS).
